Screening results from PubChem BioAssay.
CHT inh = inhibits the human high affinity choline transporter | B-score at 10 µM | Q9GZV3 | CHT-expressing cells, membrane potential dye, choline response; active compounds read low | AID 488975 | 310,000 tested, 0.86% active;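 active = B-score over 3 SD under the library average, and starting fluorescence ratio not unusually high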;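 also: choline stimulus applied at its EC90 after an EC20 pre-addition; B-score computed on integrated fluorescence ratio after choline addition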
Target sequence (Q9GZV3 whole entry, looked up): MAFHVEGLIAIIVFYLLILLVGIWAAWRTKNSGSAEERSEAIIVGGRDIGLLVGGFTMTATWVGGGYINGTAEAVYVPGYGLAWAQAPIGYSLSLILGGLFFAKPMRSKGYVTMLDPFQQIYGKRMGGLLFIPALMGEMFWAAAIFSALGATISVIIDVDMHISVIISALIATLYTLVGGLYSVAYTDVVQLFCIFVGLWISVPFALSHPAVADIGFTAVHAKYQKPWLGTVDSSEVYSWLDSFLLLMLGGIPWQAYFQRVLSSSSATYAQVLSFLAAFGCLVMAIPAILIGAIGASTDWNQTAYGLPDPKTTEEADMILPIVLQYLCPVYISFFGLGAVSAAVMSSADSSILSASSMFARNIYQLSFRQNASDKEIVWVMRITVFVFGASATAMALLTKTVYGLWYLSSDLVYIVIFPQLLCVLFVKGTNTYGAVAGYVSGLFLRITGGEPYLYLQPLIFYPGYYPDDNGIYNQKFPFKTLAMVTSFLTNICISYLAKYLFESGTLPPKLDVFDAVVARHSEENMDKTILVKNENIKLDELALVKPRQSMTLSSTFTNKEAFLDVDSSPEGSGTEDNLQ
TAG inh = reduces triacylglycerol accumulation in H9c2 cells; Nile Red lipid (TAG) fluorescence; cells loaded with 200 µM oleic acid; inhibition, % at 12.5 µM; 230,000 tested, 0.66% active; AID 651582;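 active = pattern-corrected inhibition of lipid staining of at least 50% with the nuclear-stain viability signal not falling by more than 50%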;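 also: 0% = DMSO wells and 100% = triacsin C control wells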
CHT PAM = allosteric activators of human choline transporter CHT; CHT-expressing cells, membrane potential dye, choline EC20; active compounds read high; LV-AA mutant CHT in HEK293 cells; B-score at 10 µM; 310,000 tested, 0.49% active;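 active = initial fluorescence not abnormally high and integrated response B-score, plate-corrected, over 3 SD above library mean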
MIN6 prolif = inducers of beta-cell replication in MIN6 cells; MIN6 cells proliferation, ATPlite luminescence, 48 h; cells starved in 0.2% serum; 100% = growth in 10% serum; proliferation, % at 10 µM; 330,000 tested, 0.29% active; AID 2380;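 active = compounds whose signal lies at least 3.5 SD above the mean of all wells on their plate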;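 also: 0% = DMSO-treated cells in low-serum medium and 100% = 10% serum control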
CHT inh conf = confirmation of human choline transporter CHT inhibitors; shares compounds with CHT inh; CHT-expressing cells, choline membrane potential dye; LV-to-AA substituted CHT, HEK293 cells; CHT activity remaining % of control (active compounds read low), % at 10 µM; 2,400 tested, 70% active;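 active = choline transporter activity left, mean of duplicates at 10 µM, below buffer-only control mean minus 3 SD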;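 also: depolarization triggered by choline at its EC90 following an EC20 pre-addition; 0% = hemicholinium-3 full block and 100% = buffer-only control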
HEK293 MPD ctr = counter-screen for CHT inhibitors: effect in parental HEK293 cells. shares compounds with CHT inh. membrane potential dye, choline response; active = decrease or increase beyond buffer ±3SD. membrane potential ratio readout (active if shifted either direction beyond buffer ±3SD; no single direction) at 10 µM. 2,400 tested, 4% active;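 also: parental cells lack the transporter so any hit is non-specific; ratio is peak minus trough fluorescence over baseline after EC90 choline challenge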
Active calls of the source: *; i = inactive; . = no result given. Compounds with a hit are over-represented: about 1.7% of the library has one in this group of screens.

SMILES	CHT inh	TAG inh	CHT PAM	MIN6 prolif	CHT inh conf	HEK293 MPD ctr
COc1ccc(C(C)(C)NC(=O)C2CCC(=O)N(CCCN3CCCC3=O)C2)cc1 (centres undefined)	i	.	i	-5.4	.	.
Cc1cc(C)n(CCNC(=O)CC2C(=O)NCCN2Cc2ccccc2C(F)(F)F)n1 (centres undefined)	-6.39*	5.4	i	-1.0	i	i
CN(CC(O)Cn1c2ccccc2c2ccccc21)S(C)(=O)=O (centres undefined)	i	7.2	i	-1.4	.	.
O=C(CC1C(=O)NCCN1C(=O)Nc1ccccc1)Nc1cc(Cl)cc(Cl)c1 (centres undefined)	-5.02*	22.1	i	-6.4	15.8%*	i
O=C(O)CC1=C(Nc2ccccc2)C(=O)N(c2ccccc2)C1c1ccc(Br)cc1 (centres undefined)	-5.94*	5.0	i	-3.8	24.6%*	i
C[C@H]1CN([C@@H](C)CO)C(=O)CCCn2nncc2CO[C@@H]1CN(C)S(=O)(=O)c1ccc(-c2ccccc2)cc1	.	4.5	.	.	.	.
CCN(CC(=O)Nc1cccc(OC)c1)c1ncnc2sc(C)c(C)c12	-5.48*	.	i	-2.0	68.8%*	i
COc1cccc(C(C(=O)NC2CCCC2)N(C(=O)c2ccco2)c2ccc(-n3cnnn3)c(C)c2)c1OC (centres undefined)	i	-14.5	i	-1.5	.	.
NS(=O)(=O)c1ccc(NC(=O)CCC(=O)c2ccc(Cl)s2)cc1	i	.	i	0.4	.	.
S=c1nc(-c2cc(Cl)cc(Cl)c2)[nH][nH]1	-5.79*	4.5	i	-2.8	31.9%*	i
COc1ccccc1-c1cc(NC=O)c2ncc(-c3cccc(C(C)=O)c3)n2c1	.	15.4	.	.	.	.
COc1ccc(C(=O)C2CCCN(C(=O)c3noc4c3CCCC4)C2)cc1F (centres undefined)	i	-1.8	i	-1.0	47.2%*	i
COc1ccc(C(=O)C2CCCN(C(=O)C3=CCCC3)C2)c(C)c1 (centres undefined)	-4.96*	0.1	i	2.1	34.5%*	i
CCCCn1c(=O)n(Cc2cccc(F)c2)c(=O)c2c1ncn2Cc1ccco1	-12.1*	7.8	i	-2.9	52.6%*	i
COC(=O)c1ccccc1NC(=O)CSc1ccccc1	i	-17.1	i	0.3	.	.
CCn1c(SCc2nc3scc(-c4ccccc4)c3c(=O)[nH]2)nnc1-c1cccs1	-7.32*	.	i	-2.6	i	i
O=C(c1ccc(Cl)c(S(=O)(=O)N2CCCCC2)c1)N1CCN(c2ccccc2)CC1	i	-41.1	i	-1.5	.	.
COc1ccccc1NC(=O)/C(C#N)=C/c1ccc(OCCN2CCOCC2)c(OC)c1	-5.98*	-1.5	i	0.3	i	i
O=C(NNC(=S)NC(=O)c1cccs1)c1ccc(O)cc1	i	11.6	i	-2.0	.	.
COC(=O)CCCCCCCCCC[N+]1(C)CCCCC1	-5.14*	-6.7	i	0.0	41.8%*	i
CC(C)NS(=O)(=O)c1ccc(CCC(=O)N2CCc3ccccc3C2)cc1	-5.11*	9.7	i	-1.1	46.1%*	i
NC(=S)N/N=C1/CCSc2ccc3ccccc3c21	-5.58*	6.9	i	-5.2	68.5%*	i
COc1cc(C(=O)OCC(=O)NCC2CCCCC2)ccc1OCC(C)C	i	10.3	i	-1.3	.	.
COc1ccccc1C(c1c(O)nc(SC)[nH]c1=O)c1c(O)nc(SC)[nH]c1=O	i	12.9	i	-1.9	i	i
CSc1ncccc1C(=O)N(C)CC(=O)Nc1cccc(F)c1	i	-19.0	i	1.5	.	.
CCC(=O)OCC(=O)N=c1sccn1Cc1ccc(C)cc1	i	-0.7	i	-0.9	.	.
Cc1ccc(NC(=O)COC(=O)C2CSC3(C)CCC(=O)N23)cc1S(=O)(=O)N1CCOCC1 (centres undefined)	-7.31*	7.3	i	-3.1	i	i
